15 compounds from PubChem BioAssay (NCI) can be followed below.

Compounds without any hit were thinned out: in the full panel of roughly 83,000, 20% have a hit.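 Testing used 96-well plates and a 48-hour single-concentration exposure. Example: -40 means 40% of the starting cells died.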 A number with no mark means an inactive call. Activity calls are given as the source filed them. Rule for the calls: active = growth percent below 10; inactive = the rest.

Among the test systems are HCT-15 colon; HT29 colon; SNB-19 CNS; U251 CNS; PC-3 prostate; UACC-62 melanoma; LOX IMVI melanoma; SK-MEL-28 melanoma; SK-MEL-5 melanoma.
Holding throughout (assay): NCI-60 one-dose screen, 48 h (100 = growth as untreated, 0 = no growth, -100 = all killed)
What all share (conditions): 10 µM unless noted

Consider `COc1cc(/C=N/n2cnc3oc(-c4ccccc4)cc3c2=N)cc(CN2CCCC2)c1O`, for which the growth is -85.2% (active) in the assay with HCT-15 colon; -48.2% (active) in the assay on HT29 colon; 21.8% in the assay on SNB-19 CNS; -45.7% (active) in the assay on U251 CNS; -68.6% (active) in the assay with PC-3 prostate; 96.7% with UACC-62 melanoma. Besides, the growth in the assay on LOX IMVI melanoma was -88.5% (active); with SK-MEL-28 melanoma, 91.6%.

Turning to `COc1ccc(-c2nnc(SCc3ccc(O)c4ncccc34)n2-c2ccccc2)cc1`, the growth is 9.65% (active) in the assay on HCT-15 colon; 59.2% with HT29 colon; 11.2% in the assay on U251 CNS; 20.7% in the assay on PC-3 prostate; -11% (active) in the assay on SK-MEL-5 melanoma; 2.62% (active) with UACC-62 melanoma. The growth in the assay with LOX IMVI melanoma was -10.9% (active); in the assay with SK-MEL-28 melanoma, 20.2%.

Consider `CCCC(=O)NC(c1cccnc1)c1cc(Cl)c2cccnc2c1O` (stereo not given), for which the growth with HCT-15 colon is 18.5%; in the assay on HT29 colon, 35.5%; in the assay with U251 CNS, 24.2%; in the assay on PC-3 prostate, 41.1%; in the assay on SK-MEL-5 melanoma it was 34.3%; with UACC-62 melanoma, 23.8%. For the same compound, the figures for the growth in the assay with LOX IMVI melanoma and in the assay with SK-MEL-28 melanoma were 32.7% and 51.9%, respectively.

With `CN(c1ccc(F)cc1)S(=O)(=O)c1ccc(-c2cnc(C3CC3)o2)cc1`, the growth in the assay on HCT-15 colon is 17.9%; in the assay on HT29 colon, 13.9%; in the assay with SNB-19 CNS, 36.9%; in the assay on U251 CNS, 23.3%; in the assay with PC-3 prostate it was 17.8%; with SK-MEL-5 melanoma, 26.8%. The growth was 30.5% in the assay with UACC-62 melanoma and 56.7% in the assay with SK-MEL-28 melanoma.

In the case of `O=C(Nc1cccc(Cl)c1)Nc1nc2ccc([N+](=O)[O-])cc2s1`, the growth is 1.52% (active) with HCT-15 colon; 4.55% (active) in the assay with HT29 colon; 21.2% in the assay with SNB-19 CNS; 5.89% (active) in the assay with U251 CNS; 6.96% (active) in the assay with PC-3 prostate; -75.3% (active) with SK-MEL-5 melanoma. The values for the growth with UACC-62 melanoma and with SK-MEL-28 melanoma were -40.2% (active) and 0.117% (active), respectively.

As to `O=C(CN1C(=O)CSC1=O)Nc1ccc(C(=O)/C=C/c2cc3ccccc3nc2Cl)cc1`, the growth in the assay with HCT-15 colon is 79.3%; in the assay on HT29 colon, 17.4%; in the assay on SNB-19 CNS, 83.4%; in the assay on U251 CNS it was 77.2%; in the assay on PC-3 prostate it was 70.5%; in the assay with SK-MEL-5 melanoma, 34%. In addition, the growth is 74% with UACC-62 melanoma, 37.5% in the assay with LOX IMVI melanoma and 95.4% in the assay on SK-MEL-28 melanoma.

In the case of `NC(=S)N/N=C(/C=C/c1cn(-c2ccccc2)nc1-c1ccc(Cl)cc1)c1cc2ccccc2oc1=O`, the growth in the assay with HCT-15 colon is 19.9%; in the assay with HT29 colon, 36.1%; in the assay on SNB-19 CNS it was 47.6%; with U251 CNS, 35.4%; with PC-3 prostate it was 28%; in the assay with SK-MEL-5 melanoma, 30.4%. The growth with UACC-62 melanoma is 49.6%; with LOX IMVI melanoma it was 36%; in the assay on SK-MEL-28 melanoma, 73%.

`Oc1ccccc1-c1nnc(SCc2ccc(O)c3ncccc23)n1-c1ccccc1`: the growth is 17.6% in the assay with HCT-15 colon; 14.6% with HT29 colon; 11.5% with U251 CNS; 20.5% with PC-3 prostate; -60.3% (active) in the assay on SK-MEL-5 melanoma; -8.29% (active) in the assay with UACC-62 melanoma. Also, the values for the growth in the assay with LOX IMVI melanoma and with SK-MEL-28 melanoma were 3.79% (active) and 14.8%, respectively.

With `Cc1cc(F)cc(NS(=O)(=O)c2ccc(-c3cnc(C4CC4)o3)cc2)c1`, the growth in the assay with HCT-15 colon is 22.4%; with HT29 colon, 8.59% (active); in the assay on SNB-19 CNS it was 35.2%; in the assay on U251 CNS it was 22.6%; in the assay with PC-3 prostate, 17.4%; in the assay on SK-MEL-5 melanoma it was 21.5%. In addition, the growth is 25.6% with UACC-62 melanoma and 60.4% with SK-MEL-28 melanoma.

Regarding `O=C(Nc1cccc(Cl)c1)Nc1nc2ccc(-c3cccc4ccccc34)cc2s1`, the growth in the assay with HCT-15 colon was 34.1%; in the assay on HT29 colon, 49.4%; in the assay with SNB-19 CNS, 56.4%; in the assay on U251 CNS, 35.4%; in the assay on PC-3 prostate it was 24.9%; in the assay with UACC-62 melanoma, 42.3%. Further, the growth in the assay on SK-MEL-28 melanoma was 73.3%.

For the compound `O=C1[C@H]2Cc3c([nH]c4ccccc34)[C@H](c3ccc(Cl)cc3)N2C(=O)CN1C1CCN(Cc2c(Cl)cccc2Cl)CC1`, the growth in the assay with HCT-15 colon was 39.5%; with HT29 colon, 18.2%; in the assay on SNB-19 CNS, 80.6%; in the assay on U251 CNS it was 69.5%; in the assay on PC-3 prostate, 49.3%; in the assay on SK-MEL-5 melanoma, 66.3%. For the same compound, the growth in the assay with LOX IMVI melanoma is 15.3%.

With `O=C(CCCCCCN1CC(=O)N2[C@@H](c3cc(F)cc(F)c3)c3[nH]c4ccccc4c3C[C@H]2C1=O)NO`, the growth was 96.7% in the assay on HCT-15 colon; 47.8% with HT29 colon; 65.9% in the assay on SNB-19 CNS; 57.3% in the assay with U251 CNS; 48.5% with PC-3 prostate; 21.4% in the assay on UACC-62 melanoma. Also, the figures for the growth in the assay on LOX IMVI melanoma and with SK-MEL-28 melanoma were 19.6% and 52.7%, respectively.

`O=C(/C=C1\C=CN(CCCCCCF)c2ccccc21)n1ccc2ccccc21`: the growth in the assay with HCT-15 colon was 101%; with HT29 colon, 98.3%; with SNB-19 CNS, 97.1%; in the assay on U251 CNS it was 98.9%; with PC-3 prostate, 84.7%; with SK-MEL-5 melanoma, 94.4%. The growth in the assay with UACC-62 melanoma is 76%; in the assay with LOX IMVI melanoma it was 101%; in the assay on SK-MEL-28 melanoma, 106%.

With `O=[N+]([O-])c1ccc(-c2nnc(SCc3ccc(O)c4ncccc34)o2)cc1`, the growth is 10.9% with HCT-15 colon; 47.4% in the assay on HT29 colon; 22.2% with SNB-19 CNS; 16.2% with U251 CNS; 15% in the assay with PC-3 prostate; -6.14% (active) in the assay with SK-MEL-5 melanoma. In addition, the growth in the assay on LOX IMVI melanoma is 25%; in the assay on SK-MEL-28 melanoma, 38.9%.

As for `Cc1cc(Cl)cc(NS(=O)(=O)c2ccc(-c3cnc(C4CC4)o3)cc2)c1`, the growth was 21.8% in the assay on HCT-15 colon; 10.7% in the assay on HT29 colon; 23.9% in the assay on U251 CNS; 17.4% with PC-3 prostate; 32.5% in the assay with SK-MEL-5 melanoma; 31.5% with UACC-62 melanoma. In the assay on SK-MEL-28 melanoma, the growth is 55.4%.
